Data reported in PubChem BioAssay (Tox21).
Values joined by “and” are separate entries in the source; they are usually repeats but may differ in a detail not shown here. Equal values may be shown once. Records with an inconclusive call do not appear. Where a call stands in place of a potency, no number is given. Active and inactive are the calls of the source. Calls come from the whole dose curve; as a rule, active = well fitted inhibition curve with a large enough effect in the signal ratio in the repeat runs; inconclusive = weak or mixed curves, or effect the other way; inactive = flat fitted curve, though single readings scatter; the % refers to the signal ratio.

Experiment: qHTS assay for small molecule disruptors of the mitochondrial membrane potential (AID 720635)
Conditions: HepG2 mitochondrial membrane potential, Mito-MPS dye ratio; series mostly up to 83.2 µM
Source text: U.S. Tox21 Program National Center for Advancing Translational Sciences [NCATS] NIH Chemical Genomics Center [NCGC] U.S. Environmental Protection Agency [EPA] National Institutes of Environmental Health Sciences [NIEHS] National Toxicology Program [NTP] U.S. Food and Drug Administration [FDA] Tox21 Assay Overview: Mitochondrial membrane potential (MMP), one of the parameters for mitochondrial function, is generated by mitochondrial electron transport chain that creates an electrochemical gradient by a series of redox reactions. This gradient drives the synthesis of ATP, a crucial molecule for various cellular processes. Measuring MMP in living cells is commonly used to assess the effect of chemicals on mitochondrial function. […] The dye accumulates in the mitochondria of healthy cells as aggregates, with red fluorescence. The mitochondrial potential collapses and the dye can no longer accumulate in the mitochondria and remains in the cytoplasm in monomers, with green fluorescence.
Tox21 Assay Protocol Summary: 2,000 HepG2 cells in 5 uL/well were dispensed into black, clear-bottom 1536-well plates using a Multidrop Combi (Thermo Scientific) dispenser. The assay plates were incubated overnight at 37C to allow cells to attach to the wells, followed by the transfer of 23 nL compound or DMSO vehicle by a pin tool (Kalypsys). The plates were incubated for 1 hr at 37C and 5% CO2, followed by the addition of 5 uL of 2X Mito-MPS dye (BD Biosciences) into each well using Flying Reagent Dispenser (Aurora Discovery) and then following 30 min incubation at 37C. Fluorescence intensity (490nm excitation and 535nm emission for monomers; and 540nm excitation and 590nm emissions for aggregates) was measured using an Envision plate reader.
Potency is the fitted concentration of half-maximal effect.

Row | SMILES | Potency | ratio activity, negative = MMP loss
1 | ON(Cc1ccccc1)Cc1ccccc1 | inactive | 
2 | CC(=O)Nc1ccccc1C | inactive | 
3 | C(=C\c1ccccc1)/CN1CCN(C(c2ccccc2)c2ccccc2)CC1 | inactive | 
4 | CC1C2CC(CC2C2CCCC(O)C2)C1(C)C (stereo not given) | 27.3 µM (active) | 
5 | CO[C@H]1O[C@H](CO)[C@@H](O)[C@H](O)[C@H]1O | inactive | 
6 | CN(C)C(=O)Nc1ccc(Oc2ccc(Cl)cc2)cc1 | 6.11 µM (active) | 
7 | Fc1ccccc1[C@@H](F)COC1CCC(Nc2ncnc3[nH]ncc23)CC1 (stereo not given in full) | 2.73 µM (active) | 
8 | COc1ccc(C(=O)c2cccc(O)c2)c(OC)c1 | 30.6 µM (active) | 
9 | O=C1OCCN1/N=C/c1ccc([N+](=O)[O-])o1 | inactive | 
10 | CC(CCc1ccc2c(c1)OCO2)NN (stereo not given) | inactive | 
11 | Cc1oncc1C(=O)Nc1ccc(C(F)(F)F)cc1 | 10.1 µM (active) and 7.7 µM (active) | 
12 | CO[C@@]12[C@H](COC(N)=O)C3=C(C(=O)C(C)=C(N)C3=O)N1C[C@@H]1N[C@@H]12 | inactive | 
13 | COC(=O)CC(=O)C(C)(C)C | inactive | 
14 | CC(CCO)CCc1ccccc1 (stereo not given) | inactive | 
15 | CCc1c2c(nc3ccc(OC(=O)N4CCC(N5CCCCC5)CC4)cc13)-c1cc3c(c(=O)n1C2)COC(=O)[C@]3(O)CC | 11.9 µM (active) | 
16 | CCOC(=O)[C@@H](C)Oc1ccc(Oc2nc3ccc(Cl)cc3o2)cc1 | inactive | 
17 | C=CCOC(=O)/C=C\C(=O)OCC=C | inactive | 
18 | OCCSc1ccccc1 | inactive | 
19 | CCCCCCCC/C=C\CCCCCCCC(=O)OC(CO)CO | inactive | 
20 | O=C(N/N=C/c1ccc([N+](=O)[O-])o1)c1ccc(O)cc1 | 1.27 µM (active) | 

Row | SMILES | Potency | ratio activity, negative = MMP loss
21 | CCOC(=O)CC(=O)C(=O)OCC | inactive | 
22 | CC1(C)C2=CCCC(C)(C)[C@]23CC[C@H]1C3 | inactive | 
23 | COc1cc2c(N3CCN(C(=O)Nc4ccc(OC(C)C)cc4)CC3)ncnc2cc1OCCCN1CCCCC1 | 26.6 µM (active) | 
24 | CC#N | inactive | 
25 | Nc1ccc(Cl)cc1[N+](=O)[O-] | 53.9 µM (active) | 
26 | Cc1cc(O)c2c(O)c3c(O)cccc3cc2c1 | 18.8 µM (active) | 
27 | CCCCCCOC(=O)C(C)C | inactive | 
28 | CCCCC(=O)O[C@]1(C(=O)CO)[C@@H](C)C[C@H]2[C@@H]3CCC4=CC(=O)C=C[C@]4(C)[C@@]3(F)[C@@H](O)C[C@@]21C | 19.3 µM (active) | 
29 | CCC(=O)Oc1ccc(/C(CC)=C(\CC)c2ccc(OC(=O)CC)cc2)cc1 | 8.63 µM (active) | 
30 | Cc1ccc(/C=N/n2c(-c3ccccc3)csc2=S)cc1 | 18.8 µM (active) | 
31 | N#C/C(=C1/SC[C@@H](c2ccc(Cl)cc2Cl)S1)n1ccnc1 | 26.6 µM (active) | 
32 | O=C(O)Cc1ccc(-c2ccccc2)cc1 | inactive | 
33 | CCCC1C(CC)=CC(CC)=CN1c1ccccc1 (stereo not given) | 54.5 µM (active) | 
34 | CCCOCCOCCO | inactive | 
35 | CCCOC(=O)c1ccc(C(=O)OCCC)nc1 | inactive | 
36 | COCCOC | inactive | 
37 | [O]=[Bi] |  | 14.9% [at 8.08 µM] (inactive)
38 | O=C(O)c1cccc(O)c1 | inactive | 
39 | CCOC(=O)c1ccccc1OC | inactive | 
40 | COc1cc2[nH]c(=O)[nH]c(=O)c2cc1OC | inactive | 
